Among all 3,200 compounds or so, about 300 (9.4%) showed activity. Shown is part of a subset that was picked to be rich in actives.
Tested on: A673/TR/shEF
Test: cell viability (LOESS-normalised, relative to median of negative controls) (log2 ratio); higher = more viable cells (less compound effect), active = hit call of the paper (over 3 MAD below the median)
Details: treatment time: 72 h
In short: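 A673/TR/shEF Ewing sarcoma cells (1,500 per well, 384-well plates) were grown with or without doxycycline to induce EWS-FLI1 shRNA knockdown, starting 24 h before compounds. Library compounds at two or more concentrations, with DMSO controls, were added for three days. Cell viability was read by CellTiter-Glo luminescence on an Envision reader, then LOESS-corrected per plate, divided by the median of negative controls and log2-transformed. Hits were wells at least three median absolute deviations from the median of all screened wells.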

[1] = 0.25 µM, library screen: screen2, EWS-FLI1 expression: high (no doxycycline)
[2] = 0.25 µM, library screen: screen2, EWS-FLI1 expression: low (doxycycline-induced shRNA knockdown)
[3] = 2.5 µM, library screen: screen2, EWS-FLI1 expression: high (no doxycycline)
[4] = 2.5 µM, library screen: screen2, EWS-FLI1 expression: low (doxycycline-induced shRNA knockdown)
[5] = 0.25 µM, library screen: screen1, EWS-FLI1 expression: high (no doxycycline)
[6] = 0.25 µM, library screen: screen1, EWS-FLI1 expression: low (doxycycline-induced shRNA knockdown)
[7] = 2.5 µM, library screen: screen1, EWS-FLI1 expression: high (no doxycycline)
[8] = 2.5 µM, library screen: screen1, EWS-FLI1 expression: low (doxycycline-induced shRNA knockdown)
[9] = 0.025 µM, library screen: screen2, EWS-FLI1 expression: high (no doxycycline)
[10] = 0.025 µM, library screen: screen2, EWS-FLI1 expression: low (doxycycline-induced shRNA knockdown)
[11] = 25 µM, library screen: screen2, EWS-FLI1 expression: high (no doxycycline)
[12] = 25 µM, library screen: screen2, EWS-FLI1 expression: low (doxycycline-induced shRNA knockdown)
[13] = 0.103 µM, library screen: screen3, EWS-FLI1 expression: high (no doxycycline)
[14] = 0.103 µM, library screen: screen3, EWS-FLI1 expression: low (doxycycline-induced shRNA knockdown)
[15] = 0.308 µM, library screen: screen3, EWS-FLI1 expression: high (no doxycycline)
[16] = 0.308 µM, library screen: screen3, EWS-FLI1 expression: low (doxycycline-induced shRNA knockdown)
[17] = 0.926 µM, library screen: screen3, EWS-FLI1 expression: high (no doxycycline)
[18] = 0.926 µM, library screen: screen3, EWS-FLI1 expression: low (doxycycline-induced shRNA knockdown)
[19] = 2.8 µM, library screen: screen3, EWS-FLI1 expression: high (no doxycycline)
[20] = 2.8 µM, library screen: screen3, EWS-FLI1 expression: low (doxycycline-induced shRNA knockdown)
[21] = 8.3 µM, library screen: screen3, EWS-FLI1 expression: high (no doxycycline)
[22] = 8.3 µM, library screen: screen3, EWS-FLI1 expression: low (doxycycline-induced shRNA knockdown)
[23] = 25 µM, library screen: screen3, EWS-FLI1 expression: high (no doxycycline)
[24] = 25 µM, library screen: screen3, EWS-FLI1 expression: low (doxycycline-induced shRNA knockdown)
[25] = 0.025 µM, library screen: screen1, EWS-FLI1 expression: high (no doxycycline)
[26] = 0.025 µM, library screen: screen1, EWS-FLI1 expression: low (doxycycline-induced shRNA knockdown)
[27] = 25 µM, library screen: screen1, EWS-FLI1 expression: high (no doxycycline)
[28] = 25 µM, library screen: screen1, EWS-FLI1 expression: low (doxycycline-induced shRNA knockdown)

Measured: cell viability (log2)

CC(C)(C)[C@]1(O)CCN2CC3c4ccccc4CCc4cccc(c43)[C@@H]2C1 (some centres undefined)
inactive: [1] 0.166 | [2] 0.165 | [3] 0.11 | [4] 0.076

CC12CCC3c4ccc(OCc5ccccc5)cc4CCC3C1C[C@@H](O)[C@@H]2O (some centres undefined)
inactive: [5] 0.0858 | [6] 0.0634 | [7] 0.147 | [8] 0.17

COc1cc(NC(C)CCCN)c2ncccc2c1 (centres undefined)
inactive: [9] 0.0561 | [10] -0.00137 | [5] 0.054 | [6] 0.199 | [1] 0.0891 | [2] 0.0483 | [7] 0.127 | [8] 0.305 | [3] 0.104 | [4] -0.00544 | [12] -0.0311
active: [11] -0.632

CCCCC1=NC2(CCCC2)C(=O)N1Cc1ccc(-c2ccccc2-c2nn[nH]n2)cc1
inactive: [13] 0.107 | [14] 0.0606 | [5] 0.058 | [6] 0.0291 | [15] -0.0112 | [16] 0.0296 | [17] 0.00566 | [18] 0.0237 | [7] 0.0857 | [8] 0.072 | [19] 0.0909 | [20] 0.0243 | [21] 0.0907 | [22] 0.057 | [23] 0.0719 | [24] 0.134

CC(C)[C@@H]1CC[C@@H](C)CC1=O
inactive: [5] 0.057 | [6] 0.0478 | [7] 0.148 | [8] 0.0792

O=C(c1cc(Cc2n[nH]c(=O)c3ccccc23)ccc1F)N1CCN(C(=O)C2CC2)CC1
active: [23] -0.244 | [24] -0.143
inactive: [13] -0.00614 | [14] 0.0146 | [15] -0.0732 | [16] -0.0144 | [17] 0.00937 | [18] 0.0508 | [19] -0.137 | [20] 0.0104 | [21] -0.158 | [22] -0.00135

CN1CCCC(n2nc(Cc3ccc(Cl)cc3)c3ccccc3c2=O)CC1 (centres undefined)
inactive: [13] 0.00451 | [14] 0.0233 | [15] 0.0154 | [16] 0.0686 | [17] 0.0285 | [18] 0.0485 | [19] 0.0385 | [20] 0.0809 | [21] 0.0197 | [22] 0.0247 | [23] -0.00429 | [24] -0.0202

CC(=O)[C@H]1CCC2C3CC=C4C[C@@H](OS(=O)(=O)O)CC[C@]4(C)C3CC[C@@]21C (some centres undefined)
inactive: [1] 0.147 | [2] 0.0952 | [3] 0.0185 | [4] -0.0104

COc1ccc(-c2coc3c(OC)c(OC)cc(OC)c3c2=O)cc1
inactive: [5] 0.0837 | [6] 0.0693 | [7] 0.102 | [8] 0.078

CCOc1ccccc1N1C(=O)c2cccc3cccc(c23)C1=O
inactive: [5] 0.0619 | [6] 0.0408 | [7] 0.058 | [8] 0.0712

CC(C)(C)n1nc(-c2ccc(Cl)cc2)c2c(N)ncnc21
inactive: [25] 0.227 | [26] -0.0277 | [5] 0.174 | [6] 0.0475 | [8] 0.0249 | [28] -0.00123
active: [7] -0.388 | [27] -0.453

CCc1nc(N)nc(N)c1-c1ccc(Cl)cc1
inactive: [9] 0.129 | [10] 0.0541 | [13] 0.0417 | [14] 0.0477 | [5] 0.0408 | [6] 0.123 | [1] 0.112 | [2] 0.0163 | [15] 0.0837 | [16] 0.135 | [17] 0.0823 | [18] 0.107 | [7] 0.0817 | [8] 0.0354 | [3] 0.122 | [4] 0.129 | [19] 0.0808 | [20] 0.046 | [21] 0.0995 | [22] 0.0615 | [11] 0.0523 | [12] -0.0463 | [23] 0.153 | [24] 0.146

Cc1ccc(-c2nn(C(C)(C)C)c3ncnc(N)c23)cc1
inactive: [25] 0.00835 | [26] -0.00557 | [5] 0.0184 | [6] 0.0452 | [7] -0.0765 | [8] 0.104 | [28] -0.07
active: [27] -0.108

C=CC(=O)N1CCC[C@@H](n2nc(-c3ccc(Oc4ccccc4)cc3)c3c(N)ncnc32)C1
inactive: [13] -0.0901 | [14] 0.0229 | [15] -0.0466 | [16] 0.0297 | [17] 0.021 | [18] 0.0235 | [19] -0.0315 | [20] 0.0823 | [21] -0.0558 | [22] 0.16 | [23] -0.158 | [24] 0.0664

CC(=O)Oc1cc2c(c(C)c1OC(C)=O)CC=C1[C@@]2(C)CC[C@@]2(C)[C@@H]3C[C@](C)(C(=O)O)CC[C@]3(C)CC[C@]12C
inactive: [5] 0.0258 | [6] 0.000386 | [7] 0.0381 | [8] 0.209

CCN1CCN(CC(O)COc2cc(C)c(Cl)c(C)c2)CC1 (centres undefined)
inactive: [5] 0.082 | [6] 0.0372 | [7] 0.096 | [8] 0.29

CCCCCCCCCC(=O)N[C@@H](Cc1c[nH]c2ccccc12)C(=O)N[C@@H](CC(N)=O)C(=O)N[C@@H](CC(=O)O)C(=O)NC1C(=O)NCC(=O)N[C@@H](CCCN)C(=O)N[C@@H](CC(=O)O)C(=O)N[C@H](C)C(=O)N[C@@H](CC(=O)O)C(=O)NCC(=O)N[C@H](CO)C(=O)N[C@@H](C(C)CC(=O)O)C(=O)N[C@@H](CC(=O)c2ccccc2N)C(=O)OC1C (some centres undefined)
inactive: [13] -0.000338 | [14] -0.000608 | [15] 0.0186 | [16] 0.0343 | [17] 0.103 | [18] 0.0444 | [19] 0.0611 | [20] 0.0124 | [21] 0.0568 | [22] 0.116 | [23] -0.0118 | [24] -0.0633

COc1cc(OC)cc(C(CNc2ncnc3c2ncn3C2O[C@H](CO)[C@@H](O)[C@H]2O)c2ccccc2C)c1 (some centres undefined)
inactive: [1] 0.151 | [2] 0.0311 | [3] 0.147 | [4] 0.121

C#CCCCCCCCCCCC[C@@H](O)C[C@@H](O)COC(C)=O
inactive: [5] 0.145 | [6] 0.0417 | [7] 0.08 | [8] 0.0325

COc1ccc(CN2CCN(Cc3ccccc3C(F)(F)F)CC2)c(OC)c1OC
inactive: [5] -0.00682 | [6] 0.0327 | [7] 0.087 | [8] 0.144

CC=C(C)C(=O)OC1Cc2c(ccc3ccc(=O)oc23)OC1(C)C (centres undefined)
inactive: [5] 0.052 | [6] 0.0529 | [7] 0.186 | [8] 0.0456

CCCCCCCCCCCCCCCCCCOCC(O)CO (centres undefined)
inactive: [5] 0.0496 | [6] 0.117 | [7] 0.142 | [8] 0.0249

COc1ccc2c(c1)OC[C@@H](Cc1ccc(OC)c(OC)c1)[C@@H]2O
inactive: [5] 0.137 | [6] -0.0181 | [7] 0.209 | [8] 0.0843

COc1ccc2c(c1)OC[C@@H](Cc1ccc(OC)c(OC)c1)C2=O
inactive: [5] -0.018 | [6] 0.0264 | [7] 0.11 | [8] 0.0741

COc1ccc2c(c1)OCC(Cc1ccc(OC)c(OC(C)=O)c1)C2=O (centres undefined)
active: [7] -0.246
inactive: [5] 0.0793 | [6] -0.0163 | [8] -0.0188

Oc1cc(O)c2c(c1)O[C@H](c1cc(O)c(O)c(O)c1)[C@H](O)[C@H]2c1c(O)cc(O)c2c1O[C@H](c1cc(O)c(O)c(O)c1)[C@H](O)[C@H]2c1c(O)cc(O)c2c1O[C@H](c1cc(O)c(O)c(O)c1)[C@H](O)C2
inactive: [5] -0.0224 | [6] 0.066 | [7] 0.107 | [8] 0.0716

OC[C@H]1O[C@@H](O[C@H]2[C@H](O)[C@@H](O)C(O)O[C@@H]2CO)[C@H](O)[C@@H](O)[C@@H]1O (some centres undefined)
inactive: [5] -0.0294 | [6] 0.0659 | [7] 0.116 | [8] 0.0995

CC(C)(C)C(=O)OCOP(=O)(COCCn1cnc2c(N)ncnc21)OCOC(=O)C(C)(C)C
active: [19] -0.371 | [21] -0.686 | [23] -1.44 | [24] -0.304
inactive: [13] -0.0455 | [14] 0.0657 | [15] -0.0326 | [16] 0.0345 | [17] -0.105 | [18] -0.0287 | [20] -0.0209 | [22] -0.0516

C[C@H](Cn1cnc2c(N)ncnc21)OCP(=O)(O)O
inactive: [13] 0.0857 | [14] 0.09 | [1] 0.128 | [2] 0.113 | [15] 0.00908 | [16] 0.0155 | [17] 0.0338 | [18] 0.0939 | [3] 0.189 | [4] 0.0365 | [19] 0.0533 | [20] 0.0269 | [21] -0.0007 | [22] 0.0852 | [23] 0.0436 | [24] 0.126

Nc1ncnc2c1ncn2[C@@H]1O[C@H](COP(=O)(O)O)[C@@H](O)[C@H]1O
inactive: [5] 0.101 | [6] -0.0633 | [7] 0.171 | [8] 0.117

CC1CCC(O)C/C1=C/C=C1\CCCC2(C)C1CCC2C(C)/C=C/C(C)C(C)C (centres undefined)
inactive: [5] 0.0469 | [6] 0.0169 | [7] 0.0774 | [8] 0.0401

— the supplement of paper PMC6089552
